The values below come from PubChem BioAssay (NCATS).

Assay [1] in a line: Cell Viability - HUV-EC-C (AID 542).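 Note: cells exposed to compound for 40 hours; % is set by controls: 0 for no effect and ±100 for the full control effect; nearly all actives have a fitted effect of over 35% in size.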 The procedure, abridged:
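qHTS cytotoxicity: HUV-EC-C, 1000 cells/well, 5 hr settle, compound 40 hr 37 °C, CellTiter-Glo, luminescence. AC50 via Hill equation.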

Assay [2] in a line: Cell Viability - SH-SY5Y (AID 544).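 Note: cells exposed to compound for 40 hours; nearly all actives have a fitted effect of over 55% in size.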 Note: potency is the fitted concentration of half-maximal effect. The procedure, abridged: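 Luminescent ATP read-out (CellTiter-Glo) measures loss of viable SH-SY5Y neuroblastoma cells after 40 hr compound exposure at 37 °C. AC50 values derive from standard Hill modelling of qHTS concentration-response data.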
The nature of assay [3]: Cellular Toxicity (caspase-3) SHSY5Y (AID 657). The procedure, abridged:
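Luminescent Caspase-Glo 3/7 read-out, 1 hr room temperature, follows 16 hours of compound treatment of SH-SY5Y cells at 37 °C. Normalization: DMSO basal, 10 uM staurosporine as 100%; AC50 values from Hill-equation concentration-response fits.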

Assay [4] is described as follows: Cellular Toxicity (caspase-3) SK-N-SH (AID 661).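 Note: 0% = DMSO basal and 100% = 10 µM staurosporine.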 A digest of the protocol:
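Human neuroblastoma SK-N-SH, 1500 cells/well, 5 hr pre-incubation, then compound 16 hr, 37 °C. Caspase-Glo 3/7 reagent, 1 hr RT, luminescence. Norm. to DMSO/10 uM staurosporine; Hill-fit AC50.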

A short description of assay [5]: Cellular Toxicity (caspase-3) H-4-II-E (AID 663).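 For caspase-3 activation: 0% = DMSO basal and 100% = 100 µM tamoxifen.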 Note: potency is the fitted concentration of half-maximal effect. As to conditions: Potency: caspase-3 activation. The procedure, abridged: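 Rat hepatoma H-4-II-E cells (1500/well) plated 5 hr, then exposed to compound titrations for 16 hr at 37 °C. Caspase-Glo 3/7 luminescence read after 20 min at RT; data normalized to DMSO and 100 uM tamoxifen, AC50 from Hill fits.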
Assay [6] can be described thus: MultiTox-Fluor Cytotoxicity Assay - LYMP1-001 - Dead Cells (AID 946). Note: potency is the fitted concentration of half-maximal effect. A digest of the protocol:
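In this qHTS, 15 uM tetraoctylammonium bromide defined 100% and DMSO defined basal activity. Lymphoblastoid cells (LYMP1-001, 2500 per well) received compound for 16 hr at 37 C before a fluorogenic dead-cell substrate readout at 485/520 nm.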

Assay [7] is described as follows: Cell Viability - LYMP1-002 - Assay at 16 hr (AID 948). Note: potency is the fitted concentration of half-maximal effect. A digest of the protocol:
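ATP luminescence (CellTiter-Glo) was measured after 16 hr compound exposure at 37 C of 2500 lymphoblastoid LYMP1-002 cells per well. Concentration-response curves were fitted with the Hill equation to give AC50.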

A short description of assay [8]: MultiTox-Fluor Cytotoxicity Assay - LYMP1-002 - Live Cells (AID 955). Note: potency is the fitted concentration of half-maximal effect. The procedure, abridged:
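Read-out is live-cell protease activity (cell-permeant GF-AFC substrate, fluorescence Ex/Em=405/510), where a decrease indicates acute toxicity. Human lymphoblastoid cells were treated 16 hours at 37 C in a concentration series, and AC50 values came from standard Hill modelling.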

Assay [9] is described as follows: Cell Viability - LYMP2-013 (AID 970). Note: nearly all actives have a fitted effect of over 55% in size. Note: potency is the fitted concentration of half-maximal effect. A digest of the protocol:
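qHTS; 2500 lymphoblastoid cells/well; 5 hr 37 C settle; cpd 24 hr 37 C; CellTiter-Glo, 30 min RT; luminescence. AC50 = Hill fit.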

The nature of assay [10]: Cell Viability - LYMP2-017 (AID 972). Note: nearly all actives have a fitted effect of over 55% in size. Note: potency is the fitted concentration of half-maximal effect. The procedure, abridged:
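2500 cells/well, 5 h 37 C; cpd 24 h 37 C in complete medium; CellTiter-Glo, 30 min RT; luminescence (ATP). AC50 via Hill fit, qHTS.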

Assay [11] is described as follows: Cell Viability - LYMP2-007 (AID 979).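 Note: cells exposed to compound for 24 h before reading; nearly all actives have a fitted effect of over 60% in size.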 Note: potency is the fitted concentration of half-maximal effect. A digest of the protocol: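 Luminescent ATP signal (CellTiter-Glo) serves as the viability read-out after 24 hr compound treatment of lymphoblastoid cells in complete medium at 37 C. Concentration-response data were fitted to the Hill equation to give AC50 values.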
A short description of assay [12]: Cell Viability - LYMP2-010 (AID 981). Note: nearly all actives have a fitted effect of over 55% in size. Note: potency is the fitted concentration of half-maximal effect. The procedure, abridged:
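Luminescent ATP signal (CellTiter-Glo) served as the viability read-out. Cells of the human lymphoblastoid line were treated with compound over a concentration range for 24 hours at 37 C, and AC50 values came from Hill-equation modeling.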

A short description of assay [13]: Cell Viability - LYMP2-012 (AID 982). Note: potency is the fitted concentration of half-maximal effect.
Assay [14] in a line: Cell Viability - LYMP2-018 (AID 985).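 Note: compound exposure lasted 24 hr at 37 °C; nearly all actives have a fitted effect of over 50% in size.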 Note: potency is the fitted concentration of half-maximal effect. The procedure, abridged: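 Luminescent ATP signal (CellTiter-Glo, read after 30 min at room temperature) reports viable cells after 24 hr compound treatment at 37 C. Concentration-response data were fitted to the standard Hill equation for AC50.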
Assay [15] is described as follows: Cell Viability - LYMP2-020 (AID 986). Note: nearly all actives have a fitted effect of over 55% in size. Note: potency is the fitted concentration of half-maximal effect. The procedure, abridged:
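Luminescent ATP signal (CellTiter-Glo, 30 min at room temperature) is the read-out after 24 h compound treatment of lymphoblastoid cells at 37 C. AC50 values come from Hill-equation fits across concentrations.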

The nature of assay [16]: Cell Viability - LYMP2-022 (AID 987). Note: nearly all actives have a fitted effect of over 55% in size. Note: potency is the fitted concentration of half-maximal effect. A digest of the protocol: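 qHTS: human lymphoblastoid cells 2500/well; 5 hr 37 C; cpd added; 24 hr 37 C; CellTiter-Glo, 30 min RT; luminescence. AC50 via Hill fit; tetraoctylammonium bromide positive ctrl.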
Assay [17] in a line: Cell Viability - LYMP2-024 (AID 988). Note: nearly all actives have a fitted effect of over 60% in size. Note: potency is the fitted concentration of half-maximal effect. The procedure, abridged: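 Steps: seed 2500 cells/well, 5 hr 37 C; add compound, 24 hr 37 C; add CellTiter-Glo, 30 min room temperature; read luminescence. AC50 derived by Hill modelling of concentration-dependent ATP loss.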
Assay [18] in a line: qHTS assay for small molecule antagonists of retinoid X receptor alpha signaling (AID 588546).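 Note: cells stimulated with 9-cis-retinoic acid as agonist; % is set by controls: 0 for no effect and ±100 for the full control effect.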 As to conditions: HEK293T RXRa-UAS-bla, beta-lactamase ratio, antagonist mode; measured here: W530 green channel, cytotoxicity proxy. A digest of the protocol:
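Beta-lactamase reporter inhibition, read as CCF4 fluorescence ratio (ex 405, em 460/530 nm) after 2 h at RT. HEK293T UAS-bla cells, 2500/well, were stimulated with 9-cis-RA at 500 or 100 nM final alongside test compound for 18 h at 37 C.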
(In general: qHTS replaces the single test concentration by a dilution series.)

The nature of assay [19]: qHTS assay for small molecule agonists of the antioxidant response element (ARE) signaling pathway measured by Nrf2-dependant transcriptional activity - cell viability counter screen (AID 720653; active = well fitted curve in the direction sought with a large enough effect in the repeat runs; an effect the other way counts as inactive or inconclusive; note: potency is the fitted concentration of half-maximal effect; for max response: % is set by controls: 0 for no effect and ±100 for the full control effect). The settings on record: ARE-bla HepG2 viability, CellTiter-Glo ATP luminescence, 16 h; max response: stronger effect = lower value. A digest of the protocol: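 ARE-bla HepG2 cells treated with compounds for 16 h at 37C; this counter screen measures viability as intracellular ATP by CellTiter-Glo luminescence after 30 min at room temperature.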

A short description of assay [20]: qHTS assay for cell viability of HEK293 cells (AID 743288). For max response: % is set by controls: 0 for no effect and ±100 for the full control effect. Note: nearly all actives have a fitted effect of over 50% in size. Note: potency is the fitted concentration of half-maximal effect. The settings on record: ATP luminescence (CellTiter-Glo), 18 h; max response: stronger effect = lower value. The procedure, abridged: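 Total intracellular ATP, measured with a luciferase-coupled reagent, indicates the number of viable HEK293 cells. Exposure to test chemicals lasts 18 h at 37 C in 1,536-well format at 2,000 cells/well.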

Where “and” joins values, the source holds several entries; their conditions need not be identical. Equal values may be shown once. Results filed as inconclusive are left out. Calls of active or inactive are those of the source. Unless noted, calls come from the whole dose curve; as a rule, active = well fitted curve in the direction sought with a large enough effect; inconclusive = small, poorly fitted or top-dose-only effect, or another doubt; inactive = no such curve, though single readings can be large; an effect the other way counts as inactive or inconclusive.

Turning to `CC1(C)CC(N=C=O)CC(C)(CN=C=O)C1` (configuration not stated), the outcome in assay [1], in assay [3] and in assay [4] was inactive. The Potency result in [2], in assay [5], in assay [6], in assay [7], in [8] and in assay [9] was “inactive” in each case. Also, the Potency entry in [10], in [11], in [12], in assay [13], in [14] and in [15] was “inactive” each time. Also, the Potency result in assay [16] and in assay [17] was “inactive” each time. The max response in [18] is -0.108% and -15.8%; in [19], 6.59% (inactive) and -15.1% (inactive); in assay [20], -4.37% (inactive) and 1.94% (inactive).
For `CCCCOCCO`, the compound was called inactive in assay [1], in assay [3] and in assay [4]. The Potency result in assay [2], in assay [5], in assay [6], in assay [7], in [8] and in assay [9] was “inactive” in each case. For the same compound, the Potency result in [10], in assay [11], in assay [12], in assay [13], in [14] and in assay [15] was “inactive” each time. The Potency entry in assay [16] and in assay [17] was “inactive” each time. In addition, the max response in assay [18] was -0.95% and -3.08% and -12.9%; in [19] it was 4.17% (inactive) and -5.63% (inactive) and -2.53% (inactive); in assay [20], 4.48% (inactive) and -11.2% (inactive) and -7.95% (inactive).
In the case of `C=CC(=O)OCCOCCOCCOCCOC(=O)C=C`, the Potency in assay [2] is 7.94 µM (active) and 12.6 µM (active); in assay [6] it was 50.1 µM (active); in assay [7], 31.6 µM (active); in [8] it was 12.6 µM (active) and 15.8 µM (active); in assay [9], 20 µM (active) and 25.1 µM (active); in assay [10] it was 20 µM (active). Further, the Potency was 20 µM (active) in assay [11]; 15.8 µM (active) in [12]; 12.6 µM (active) in assay [13]; 15.8 µM (active) in assay [14]; 12.6 µM (active) and 15.8 µM (active) in [15]; 12.6 µM (active) in assay [16]. In addition, the Potency in assay [17] was 12.6 µM (active) and 15.8 µM (active). For the same compound, the max response in assay [19] is -13% (inactive).
In the case of `NC1=NC(S)C2N=CN=C2N1` (configuration not stated), the compound was called inactive in assay [1], in [3] and in assay [4]. For the same compound, the Potency in assay [2] was 12.6 µM (active); in assay [5], 2.51 µM (active); in [7], 12.6 µM (active); in [9], 20 µM (active); in [10] it was 12.6 µM (active); in [11] it was 15.8 µM (active). Besides, the Potency is 12.6 µM (active) in [12]; 7.94 µM (active) in assay [13]; 7.94 µM (active) in assay [14]; 10 µM (active) in assay [15]; 12.6 µM (active) in assay [16]; 12.6 µM (active) in [17]. The figures for the Potency in assay [19] and in assay [20] were 5.01 µM (active) and 2.82 µM (active), respectively. Also, in assay [18], the max response was found to be 4.34%.
Take `ClCCCl`: the compound was called inactive in assay [1], in [3] and in [4]. In addition, the Potency entry in assay [2], in assay [5], in assay [6], in [7], in [8] and in [9] was “inactive” in each case. Further, the Potency result in [10], in [11], in [12], in [13], in [14] and in assay [15] was “inactive” each time. In addition, the Potency entry in assay [16] and in [17] was “inactive” each time. The max response in assay [18] is -8.92% and -8.87% and -8.24%; in assay [19], 20.3% (inactive) and 6% (inactive) and -12.9% (inactive); in [20] it was -0.0928% (inactive) and -7.5% (inactive) and -2.25% (inactive).
